Common to all, as to experiment: NCI-60 one-dose screen, 48 h (100 = growth as untreated, 0 = no growth, -100 = all killed)
Settings in all cases: 10 µM unless noted

For test [1], the system named is SR leukemia.
The subject of test [2] is RPMI-8226 leukemia.
For test [3], the system named is OVCAR-8 ovarian.
Test [4] relates to OVCAR-5 ovarian.
For test [5], the system named is OVCAR-4 ovarian.
In test [6] the test system is SK-OV-3 ovarian.
Test [7] deals with IGROV1 ovarian.
For test [8], the system named is OVCAR-3 ovarian.
Test [9] deals with HS 578T breast.
In test [10] the test system is NCI/ADR-RES ovarian.

Where “and” joins values, the source holds several entries; their conditions need not be identical. Identical values can stand only once. About 83,000 compounds went through this panel and 20% of them were active in at least one assay; those are over-represented in the sample as a whole.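 How to read the values: 0–100, growth inhibition (40 = 60% inhibited); 0, no net growth; -100 to 0, cell death (-40 = 40% of starting cells died; -100 = all dead).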 Unmarked numbers belong to inactive results. Calls of active or inactive are those of the source. How the source made its calls: active means growth percent below 10; inactive means the rest.

The values below come from PubChem BioAssay (NCI).

As to `CC(C)=NOC(C)C(=O)O` (stereo not given), the growth in [1] was 92%; in test [2], 111%; in test [3], 90.2%; in [4] it was 101%; in test [5], 108%; in test [6] it was 115%. In addition, the growth in [7] is 135%; in test [8], 114%; in test [9], 108%.
On to `COc1ccc(CCN=Cc2ccc(Cl)cc2)cc1OC`, for which the growth was 98.5% in test [1]; 108% in test [2]; 104% in test [3]; 119% in test [4]; 110% in test [5]; 112% in [6]. The growth in test [7] is 105%; in [8], 115%; in test [9] it was 106%.
Turning to `O=C(NC(=O)c1ccc(F)c(Cl)c1)NC1CC1`, the growth was 91.4% in [1]; 98% and 102% in test [2]; 98.8% and 103% in test [3]; 109% and 105% in test [4]; 119% and 93.4% in test [5]; 114% and 105% in test [6]. Further, the growth in test [7] is 113% and 109%; in test [8], 104% and 107%; in test [9] it was 102% and 96.6%.
Take `C(#CCN1CCOCC1)CCCN1CCOCC1`: the growth in test [1] was 124% and 109%; in [2], 112%; in test [3] it was 105% and 106%; in test [4] it was 102% and 82.7%; in test [5], 102%; in test [6], 104% and 106%. The growth is 116% and 106% in test [7]; 116% and 111% in [8]; 112% and 114% in test [9].
Turning to `CCCCC/C(C)=N\NC(N)=S`, the growth is 86.9% in [1]; 70.9% in test [2]; 65.3% in test [3]; 103% in [4]; 67.8% in test [5]; 98.9% in test [6]. For the same compound, the growth is 89.7% in test [7], 43.4% in test [8] and 87.6% in [9].
Regarding `CCc1ccccc1-n1[nH]c(C)c(C=N)c1=O`, the growth in [1] was 94.8%; in test [2], 107%; in test [3], 118%; in [4], 110%; in test [5], 114%; in test [6], 119%. For the same compound, the growth in test [7] is 112%; in test [8] it was 124%; in [9], 99.2%; in test [10] it was 106%.
For the compound `COc1ccc2oc3cc(NCCN(C)C)ccc3c(=O)c2c1`, the growth is 38.9% in [1]; 103% and 73.2% in test [2]; 88% and 63.4% in [3]; 88.2% and 87.1% in test [4]; 106% and 91.7% in [5]; 92.5% and 55% in test [6]. The growth in test [7] is 90.3% and 88.4%; in [8] it was 121% and 107%; in test [9], 105% and 83.9%; in test [10] it was 90.5% and 69.6%.
For the compound `COC(=O)C(Cc1cn(C(C)=O)c2ccccc12)P(=O)(OC)OC` (stereo not given), the growth is 94.6% in test [1]; 101% in test [2]; 106% in test [3]; 103% in test [4]; 87% in test [5]; 113% in test [6]. Moreover, the growth was 113% in test [7], 106% in test [8], 94.2% in test [9] and 95.3% in test [10].
Turning to `CC1CC(O)CC(C)(C)C1.CC1CC(O)CC(C)(C)C1.CC1CC(O)CC(C)(C)C1.CC1CC(O)CC(C)(C)C1.[Ti]` (stereo not given), the growth in test [1] is 81.1%; in [2] it was 96.5%; in [3], 106%; in [4], 114%; in test [5], 127%; in test [6], 91.4%. Besides, the growth is 101% in [7], 122% in test [8], 99.9% in test [9] and 99.1% in test [10].
With `COc1cc2oc3cc(=O)cc4oc(-c5ccccc5)cc(c2c2c1CCC(c1ccccc1)O2)c43` (stereo not given), the growth in test [1] was 69.6%; in [2], 61.4%; in [3] it was 87%; in test [4] it was 106%; in [5], 84.8%; in [6] it was 92.8%. Moreover, the growth in test [7] is 70.3%; in test [8], 106%; in test [9], 65.7%; in [10], 86.6%.
Consider `NC1=NC(c2ccccc2)N=C(Nc2ccccc2)N1` (stereo not given), for which the growth in test [1] is 2.95% (active); in [2] it was 95.5% and 130%; in test [3] it was 97.6% and 101%; in test [4] it was 101% and 94.7%; in [5], 117% and 62.4%; in test [6] it was 94.3% and 67.6%. The growth in test [7] was 110% and 111%; in test [8], 9.87% (active) and -1.56% (active); in test [9] it was 26.1% and 42.4%; in test [10], 111% and 109%.
